From PubChem BioAssay
mHTT CaM bind = mHTT-calmodulin interaction abrogation; P42858; AlphaScreen His-mHTT/GST-CaM binding, luminescence; inhibition, % at 15 µM; 190,000 compounds, 3.6% hits;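 note: 0% = both proteins with DMSO and 100% = one protein alone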
Pf apPOL inh = Pf-apPOL DNA polymerase inhibition. 210,000 compounds, 0.25% hits. Recombinant Pf-apPOL, molecular beacon fluorescence, 1.5 h. inhibition, % at 10 µM. AID 1794808
* = called active by the depositor. Sampled rows, rich in hits. Any-hit rate of the full collection: about 3.5%. Cut-off read from the data, not from the text of the source: active = inhibition above about 50%; inactive = the rest.

For CCCn1cc2c3c(cccc31)CN(C(=O)NCc1ccc(OC)cc1)CC2 the results were mHTT CaM bind 18.4 and Pf apPOL inh -2.5.
Screening Cc1ccc(C(NC(=O)C(C)C)c2cc(Cl)c3cccnc3c2O)cc1 (stereo not drawn) returned mHTT CaM bind 24.0 and Pf apPOL inh -9.8.
For CSc1cccc(C(=O)N(CCn2cccn2)c2nc3c(Cl)cccc3s2)c1 the results were mHTT CaM bind 100.1* and Pf apPOL inh -4.7.
COc1cc([N+](=O)[O-])ccc1NC(=O)COc1ccccc1Cl was read as mHTT CaM bind -1.3 and Pf apPOL inh -10.8.
Screening CCOc1ccc(C(=O)N2CC(C)C(c3nc(-c4ccccc4)no3)C2)cc1 (stereo not drawn) returned mHTT CaM bind -0.4 and Pf apPOL inh -5.1.
For O=Cc1ccc(-c2c(-c3ccccc3)oc3c2C(OCCCCO)CCC3)o1 (stereo not drawn) the results were mHTT CaM bind 60.8* and Pf apPOL inh -5.9.
`N#CC(=Cc1[nH]c2ccccc2c1O)C(N)=NC1CCCCC1` gave mHTT CaM bind 92.0* and Pf apPOL inh 0.0.
For CCCc1nc2cccnc2n1C1CCN(C(=O)c2ccc(CC)cc2)C1 (stereo not drawn) the results were mHTT CaM bind 40.2 and Pf apPOL inh 0.1.
Screening CCN1CCN(c2ncc3c(n2)CCN(Cc2cccc(F)c2F)C3)CC1 returned mHTT CaM bind 32.0 and Pf apPOL inh 5.0.
Screening N#C/C(=C\c1ccc(Sc2nc3ccccc3[nH]2)o1)c1nc2ccccc2[nH]1 returned mHTT CaM bind 100.3* and Pf apPOL inh -5.9.
CCCNc1cc(N2CCCC(CCC(=O)Nc3ccc4c(c3)OCO4)C2)ncn1 (stereo not drawn) was read as mHTT CaM bind 51.3* and Pf apPOL inh -6.1.
`CC(C)CC(=O)NCC#CCOc1ccc2c(c1)OCO2` gave mHTT CaM bind 4.0 and Pf apPOL inh -8.0.
Screening O=C1CSC(c2cccc(Cl)c2Cl)N1c1cccc(F)c1 (stereo not drawn) returned mHTT CaM bind -12.0 and Pf apPOL inh 2.4.
C=CCc1ccccc1OCC(O)CN1CCN(c2ccccc2F)CC1 (stereo not drawn) was read as mHTT CaM bind -11.1 and Pf apPOL inh -2.4.
For COc1ccc(-c2oc(N=CN3CCCCCC3)c(C#N)c2-c2ccc(OC)cc2)cc1 the results were mHTT CaM bind 20.0 and Pf apPOL inh 3.1.
`COC(=O)C1C2C=CC3(CN(c4cccc(C)c4)C(=O)C13)O2` (stereo not drawn) gave mHTT CaM bind 65.6* and Pf apPOL inh -3.0.
Screening COc1ccc(OC)c(CN2CCc3nc(N4CCC(C)CC4)ncc3C2)c1 returned mHTT CaM bind 51.6* and Pf apPOL inh -1.6.
`COc1ccc(-c2coc3c(C)c(OCCN4CC5CC(C4)c4cccc(=O)n4C5)ccc3c2=O)cc1` (stereo not drawn) gave mHTT CaM bind 30.0 and Pf apPOL inh -120.2.
For CCOc1nc(OCC)nc(N2CCN(c3ccc(OC)cc3)CC2)n1 the results were mHTT CaM bind 24.1 and Pf apPOL inh -10.3.
`Cn1ccc2c(-c3cncc4ccccc34)cc3c(c21)C1CCC3O1` (stereo not drawn) gave mHTT CaM bind 100.1* and Pf apPOL inh -3.0.
Screening Cc1cc(C(=O)Nc2nc(-c3ccccn3)cs2)on1 returned mHTT CaM bind 99.8* and Pf apPOL inh -241.7.
CC1CCN(C(c2ccc(N(C)C)cc2)c2cc(C(C)(C)C)c(O)c(C(C)(C)C)c2)CC1 (stereo not drawn) was read as mHTT CaM bind 66.2* and Pf apPOL inh -7.0.
`COc1ccccc1CNC(=O)c1cnn2c(C)c(Cc3ccccc3C)c(C)nc12` gave mHTT CaM bind 27.0 and Pf apPOL inh -13.6.
COc1ccc(C2=NN3C(C2)c2cc(Br)ccc2OC32C(=O)Nc3ccccc32)cc1 (stereo not drawn) was read as mHTT CaM bind 100.0* and Pf apPOL inh -3.0.
`Cc1cc(NC(=O)C(=O)NC(C)Cc2ccco2)no1` (stereo not drawn) gave mHTT CaM bind -11.4 and Pf apPOL inh 2.5.
For O=[N+]([O-])c1ccc2c(c1)C=C1CCCCC1(N1CCOCC1)O2 (stereo not drawn) the results were mHTT CaM bind -2.0 and Pf apPOL inh -3.0.
`CCOc1ccccc1/C=C1\C(=O)Nc2ccc(Br)cc21` gave mHTT CaM bind 63.0* and Pf apPOL inh 0.6.
`CCn1cc2c3c(cccc31)CN(C(C)=O)CC2` gave mHTT CaM bind 4.7 and Pf apPOL inh -2.9.
Screening COc1cc(C(CCN2CCCC2)c2c(OC)cc(OC)c3c2OC(=O)CC3c2ccc(N(C)C)cc2)cc(OC)c1OC (stereo not drawn) returned mHTT CaM bind 75.0* and Pf apPOL inh -3.7.
For O=S(=O)(NC1CCCCCC1)c1ccc2nc(-c3ccccc3)[nH]c2c1 the results were mHTT CaM bind 8.0 and Pf apPOL inh -13.2.
`COc1cc(C2CC(=O)Nc3n[nH]c(C)c32)ccc1OCc1cccc(Cl)c1` (stereo not drawn) gave mHTT CaM bind 55.5* and Pf apPOL inh -0.3.
Cc1ccc(NC(=O)Cc2nc(-c3ccccn3)n[nH]2)cc1C was read as mHTT CaM bind 95.7* and Pf apPOL inh -15.1.
For NNc1nnc2c(n1)[nH]c1ccc(Br)cc12 the results were mHTT CaM bind 66.7* and Pf apPOL inh 11.4.
Screening COc1ccc(CCC(=O)NCCCOc2cccc3cccnc23)cc1 returned mHTT CaM bind 2.0 and Pf apPOL inh -4.7.
COc1ccc(Cl)cc1NC(=O)C(Cc1ccccc1)N1C(=O)C2C3CCC(C3)C2C1=O (stereo not drawn) was read as mHTT CaM bind 31.9 and Pf apPOL inh -1.1.
Screening COc1ccc(N(CC(=O)Nc2ccc(F)cc2F)S(=O)(=O)c2ccccc2)c(OC)c1 returned mHTT CaM bind 0.4 and Pf apPOL inh -5.6.
`Nc1ccc(N)c2c1C(=O)c1c(N)ccc(N)c1C2=O` gave mHTT CaM bind 92.0* and Pf apPOL inh -2.5.
`COc1cc(/C=C2\C(=O)NC(=O)N(c3ccc(C)cc3)C2=O)cc([N+](=O)[O-])c1O` gave mHTT CaM bind 3.0 and Pf apPOL inh 5.2.
For O=C(CCCN1CCN2CCCCCC2C1)c1ccc(F)cc1 (stereo not drawn) the results were mHTT CaM bind -6.7 and Pf apPOL inh 8.8.
COc1ccc(OC(C)C(=O)NCCc2ccccc2)cc1 (stereo not drawn) was read as mHTT CaM bind -2.6 and Pf apPOL inh 6.5.
Screening COc1ccc(C)cc1NC(=O)CC1CCCCC1 returned mHTT CaM bind -10.6 and Pf apPOL inh 2.5.
CCOc1ccc(-c2cc(OCC)c3c(C)oc(C)c3c(=[O+]CC)c2)cc1 was read as mHTT CaM bind 20.0 and Pf apPOL inh -4.7.
`COc1ccc(CNC(=O)C2CCCN(C(=O)c3ccccc3F)C2)cc1` (stereo not drawn) gave mHTT CaM bind 30.5 and Pf apPOL inh -4.4.
For Cn1c(C(=O)NCc2ccc3c(c2)OCO3)cc2c1CCN(Cc1ccccc1)C2 the results were mHTT CaM bind 42.9 and Pf apPOL inh 5.3.
`Cc1nc(N)sc1-c1csc(Nc2ccccn2)n1` gave mHTT CaM bind 87.0* and Pf apPOL inh -6.1.
For Cc1ccc(-c2cc(C(F)(F)F)n3nc(C(=O)NC(C)C)cc3n2)cc1 the results were mHTT CaM bind 2.0 and Pf apPOL inh -6.0.
